Calls of active or inactive are those of the source. How the source made its calls: active means hit-call score of the fitted dose curve at least 0.9, where 1 is the maximum; inactive means score below 0.9.
How the values were obtained:
[1] = target: Bile acid receptor (Homo sapiens) (UniProt Q96RI1); assay: ATG_IR1_CIS: Attagene CIS-FACTORIAL HepG2 Assay for human Nuclear Receptor Subfamily 1 Group H Member 4 (NR1H4), IR1 submotif (AID 2282946); details: IR1 reporter transcription, actives raise or lower the signal
Chain of Bile acid receptor (Homo sapiens) (Q96RI1 whole entry, looked up): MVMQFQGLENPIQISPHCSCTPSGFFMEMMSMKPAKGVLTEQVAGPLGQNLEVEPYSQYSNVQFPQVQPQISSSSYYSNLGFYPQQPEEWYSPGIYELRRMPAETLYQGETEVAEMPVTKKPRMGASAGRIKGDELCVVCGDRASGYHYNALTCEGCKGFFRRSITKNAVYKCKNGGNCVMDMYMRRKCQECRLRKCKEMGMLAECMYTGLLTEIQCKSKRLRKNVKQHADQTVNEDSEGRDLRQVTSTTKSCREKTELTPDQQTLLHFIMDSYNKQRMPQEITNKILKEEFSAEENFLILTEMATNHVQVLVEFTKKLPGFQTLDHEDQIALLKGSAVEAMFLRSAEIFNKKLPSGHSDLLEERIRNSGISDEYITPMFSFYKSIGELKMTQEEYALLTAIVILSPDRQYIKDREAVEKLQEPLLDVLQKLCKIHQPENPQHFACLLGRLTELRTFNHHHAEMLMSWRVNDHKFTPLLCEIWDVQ
Method in brief: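 Transient MRTU transfection, HepG2; 24 h dosing; RNA → RT-PCR → 6-FAM primer extension → HpaI digest → capillary electrophoresis fluorescence. Gain/loss of signal fitted relative to DMSO.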

[2] = ATG_ISRE_CIS: Attagene CIS-FACTORIAL HepG2 Assay for human Interferon Regulatory Factor 1 (IRF1) binding to an Interferon-Stimulated Response Element (ISRE) (AID 2282948); details: HepG2 ISRE cis-reporter (Attagene), mRNA transcription readout; actives raise or lower the signal
Method in brief: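 Quantitation relies on labelled RT-PCR fragments separated by capillary electrophoresis. Human HepG2 cells bearing cis-promoter reporter constructs were treated 24 h; DMSO served as baseline for bidirectional fitting.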

[3] = ATG_M_32_CIS: Attagene CIS-FACTORIAL HepG2 Assay for M32 Transcription Factor (Internal Marker) (AID 2282949); details: HepG2 Attagene cis-factorial M32 reporter, mRNA; actives raise or lower the signal;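 further: background control marker of the multiplexed CIS panel rather than a real target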
Method in brief: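 Following 24 h chemical exposure of HepG2 cells transiently expressing cis-promoter reporter constructs, reporter transcript levels were determined by RT-PCR with fluorescent labelling and capillary electrophoresis, then fitted bidirectionally against DMSO.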

[4] = ATG_M_06_CIS: Attagene CIS-FACTORIAL HepG2 Assay for M06 Transcription Factor (Internal Marker) (AID 2282950); details: HepG2 Attagene CIS-FACTORIAL M06 internal marker reporter; actives raise or lower the signal
Method in brief: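 Fluorescence-labelled RT-PCR products from cis-promoter reporter units, cut with HpaI and resolved by capillary electrophoresis, give the signal. Cells are human HepG2, dosed for 24 h. Serves as background control, fitted relative to DMSO.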

[5] = target: Hypoxia-inducible factor 1-alpha (Homo sapiens) (UniProt Q16665); assay: ATG_HIF1a_CIS: Attagene CIS-FACTORIAL HepG2 Assay for human Hypoxia Inducible Factor 1 (HIF1A) (AID 2282951); details: HepG2 Attagene cis-factorial HIF1a reporter transcription; actives raise or lower the signal
Chain of Hypoxia-inducible factor 1-alpha (Homo sapiens) (Q16665 whole entry, looked up): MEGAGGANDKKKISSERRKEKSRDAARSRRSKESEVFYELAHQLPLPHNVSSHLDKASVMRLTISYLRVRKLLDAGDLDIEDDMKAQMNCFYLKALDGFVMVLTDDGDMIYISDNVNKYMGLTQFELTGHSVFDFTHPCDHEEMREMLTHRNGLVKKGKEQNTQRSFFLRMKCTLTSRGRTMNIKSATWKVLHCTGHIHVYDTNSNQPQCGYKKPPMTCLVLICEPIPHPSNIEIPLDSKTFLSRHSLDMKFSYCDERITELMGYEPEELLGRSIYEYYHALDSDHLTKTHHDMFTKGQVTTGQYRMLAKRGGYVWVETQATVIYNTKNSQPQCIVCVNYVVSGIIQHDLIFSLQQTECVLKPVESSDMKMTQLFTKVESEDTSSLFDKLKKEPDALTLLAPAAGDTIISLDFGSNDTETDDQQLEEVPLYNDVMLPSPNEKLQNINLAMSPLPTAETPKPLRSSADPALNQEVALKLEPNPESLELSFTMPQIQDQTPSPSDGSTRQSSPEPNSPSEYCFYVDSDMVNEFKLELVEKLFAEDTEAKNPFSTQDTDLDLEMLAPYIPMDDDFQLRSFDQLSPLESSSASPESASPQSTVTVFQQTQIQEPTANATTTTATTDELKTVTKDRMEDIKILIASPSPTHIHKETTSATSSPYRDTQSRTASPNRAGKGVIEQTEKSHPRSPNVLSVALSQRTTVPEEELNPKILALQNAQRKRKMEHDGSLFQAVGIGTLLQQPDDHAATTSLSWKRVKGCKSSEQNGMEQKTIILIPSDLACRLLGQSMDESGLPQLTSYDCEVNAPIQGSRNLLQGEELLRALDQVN
Method in brief: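 Measures endogenous transcription-factor activity through cis-regulated reporter mRNA in HepG2. Cells dosed 24 h; transcripts quantified by RT-PCR with 6-FAM-labelled products separated by capillary electrophoresis; DMSO serves as negative control.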

[6] = target: Hepatocyte nuclear factor 6 (Homo sapiens) (UniProt Q9UBC0); assay: ATG_HNF6_CIS: Attagene CIS-FACTORIAL HepG2 Assay for human Hepatocyte Nuclear Factor 6 (HNF6) (AID 2282952); details: HepG2 Attagene cis-factorial HNF6 reporter transcription; actives raise or lower the signal
Chain of Hepatocyte nuclear factor 6 (Homo sapiens) (Q9UBC0 whole entry, looked up): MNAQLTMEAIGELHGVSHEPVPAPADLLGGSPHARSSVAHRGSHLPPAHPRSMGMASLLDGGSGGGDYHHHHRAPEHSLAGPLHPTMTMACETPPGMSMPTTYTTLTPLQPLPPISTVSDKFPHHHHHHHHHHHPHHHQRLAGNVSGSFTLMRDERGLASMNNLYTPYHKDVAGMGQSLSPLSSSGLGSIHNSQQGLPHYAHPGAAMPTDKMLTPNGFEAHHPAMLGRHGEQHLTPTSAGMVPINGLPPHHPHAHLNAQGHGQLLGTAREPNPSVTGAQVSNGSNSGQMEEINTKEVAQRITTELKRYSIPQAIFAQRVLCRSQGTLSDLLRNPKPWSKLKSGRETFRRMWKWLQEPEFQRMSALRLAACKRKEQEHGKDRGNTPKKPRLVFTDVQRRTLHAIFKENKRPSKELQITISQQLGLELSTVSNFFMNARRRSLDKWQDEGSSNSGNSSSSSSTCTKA
Method in brief: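 HepG2, transient MRTU transfection (cis promoters); 24 h chemical exposure; total RNA → oligo(dT) RT → PCR → 6-FAM labelling → HpaI cut → CE; bidirectional fit vs DMSO.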

[7] = target: Heat shock factor protein 1 (Homo sapiens) (UniProt Q00613); assay: ATG_HSE_CIS: Attagene CIS-FACTORIAL HepG2 Assay for human Heat Shock Transcription Factor 1 (HSE) (AID 2282953); details: HepG2 HSE cis-reporter, Attagene RNA transcription; actives raise or lower the signal
Chain of Heat shock factor protein 1 (Homo sapiens) (Q00613 whole entry, looked up): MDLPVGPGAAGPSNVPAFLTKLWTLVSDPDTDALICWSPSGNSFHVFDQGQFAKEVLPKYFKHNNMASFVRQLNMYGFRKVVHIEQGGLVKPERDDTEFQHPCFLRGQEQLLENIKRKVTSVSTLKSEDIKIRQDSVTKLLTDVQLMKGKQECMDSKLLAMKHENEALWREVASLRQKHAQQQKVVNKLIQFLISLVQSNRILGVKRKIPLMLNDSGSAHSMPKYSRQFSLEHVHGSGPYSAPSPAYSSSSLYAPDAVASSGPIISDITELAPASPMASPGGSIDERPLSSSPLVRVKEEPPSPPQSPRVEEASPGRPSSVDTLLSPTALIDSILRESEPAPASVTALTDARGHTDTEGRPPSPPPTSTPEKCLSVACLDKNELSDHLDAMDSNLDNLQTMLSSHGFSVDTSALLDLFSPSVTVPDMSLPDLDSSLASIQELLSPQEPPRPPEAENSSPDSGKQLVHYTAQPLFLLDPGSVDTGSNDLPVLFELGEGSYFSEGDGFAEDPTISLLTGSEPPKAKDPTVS
Method in brief: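 After a 24 h incubation with test chemical, transfected HepG2 cells were harvested for RNA; reporter transcripts were measured by RT-PCR and capillary electrophoresis. Values reflect gain or loss of signal relative to DMSO.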

[8] = ATG_MRE_CIS: Attagene CIS-FACTORIAL HepG2 Assay for human Metal Responsive Element (MRE) (AID 2282954); details: HepG2 MRE cis-reporter transcription, Attagene multiplex; actives raise or lower the signal
Method in brief: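 HepG2 cells transiently transfected with multiple cis-element reporter units measure endogenous MTF1-driven transcription. After 24 h compound exposure, reporter mRNA is quantified by RT-PCR with 6-FAM labelling, HpaI digestion and capillary electrophoresis; bidirectional fits versus DMSO.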

[9] = ATG_PBREM_CIS: Attagene CIS-FACTORIAL HepG2 Assay for human Phenobarbital-responsive Enhancer Module (PBREM) (AID 2282955); details: HepG2 PBREM cis-reporter, Attagene multiplexed transcription; actives raise or lower the signal
Method in brief: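 Fluorescence of labelled reporter cDNA fragments, resolved by capillary electrophoresis, gives mRNA induction in transfected HepG2 cells treated for 24 h; DMSO serves as negative control and baseline.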

[10] = ATG_GRE_CIS: Attagene CIS-FACTORIAL HepG2 Assay for human Glucocorticoid Response Elements (GRE) (AID 2282947); details: HepG2 GRE cis-reporter, Attagene multiplex mRNA; actives raise or lower the signal
Method in brief: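 HepG2 cells transiently transfected with multiple cis-promoter reporter units measure endogenous TF activity; 24 h compound exposure. Reporter mRNA quantified by RT-PCR, FAM labelling, HpaI digestion and capillary electrophoresis; bidirectional fit vs DMSO baseline.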

Measured: AC50

Nc1ccc(N)c(Cl)c1
active: [2] 45.7 µM | [6] 57.2 µM | [7] 8.3 µM | [9] 26.2 µM
not listed: [10]
inactive: all other assays above

CCOC(=O)CC
not listed: [10]
inactive: all other assays above

C=CC(=O)OCCOC1C2CCC1C1CC=CC12 (centres undefined)
not listed: [9] | [10]
inactive: all other assays above

c1cc(N(CC2CO2)CC2CO2)ccc1OCC1CO1 (centres undefined)
active: [2] 74.4 µM | [5] 39.6 µM | [7] 152 µM | [8] 31.7 µM
not listed: [10]
inactive: all other assays above

O=C1OC(=O)c2cc(Oc3ccc4c(c3)C(=O)OC4=O)ccc21
not listed: [9] | [10]
inactive: all other assays above

COCC(C)N (centres undefined)
not listed: [10]
inactive: all other assays above

CCCCCCCCCCc1ccccc1
not listed: [2] | [9]
inactive: all other assays above

O=S(=O)(O)CC(O)CCl (centres undefined)
not listed: [10]
inactive: all other assays above

CCCCCCCCCCCCCCCC(=O)OCC
not listed: [2] | [9]
inactive: all other assays above

Nc1nc2ccccc2[nH]1
not listed: [10]
inactive: all other assays above

CCCCCCC(O)CO (centres undefined)
not listed: [10]
inactive: all other assays above

O=C(O)C(c1ccc(Cl)cc1)c1ccc(Cl)cc1
active: [5] 72.1 µM
not listed: [10]
inactive: all other assays above

O=C(O)c1cc2ccccc2nc1C(=O)O
not listed: [2] | [4]
inactive: all other assays above

C=CCOc1c(Br)cc(Br)cc1Br
not listed: [2]
inactive: all other assays above

Cc1ccc(C2OC[C@@H]3OC(c4ccc(C)cc4)O[C@H]([C@H](O)CO)[C@@H]3O2)cc1 (some centres undefined)
not listed: [9] | [10]
inactive: all other assays above

Cc1cc(C)c(C)cc1C
not listed: [9] | [10]
inactive: all other assays above

CCCCCCCCCCOS(=O)(=O)O
not listed: [10]
inactive: all other assays above

COCCCOCCCOC
not listed: [10]
inactive: all other assays above

CC(C)COC(=O)C=Cc1ccccc1
not listed: [10]
inactive: all other assays above
